This is a sample that favours compounds with a hit; in the whole collection about 19% have one here.
MARV entry inh – blocks Marburg virus binding to or entry into cells | Marburg virus pseudotyped entry inhibition, cell reporter | 300,000 tested, 1.8% active | Potency, µM (top dose mostly 37.8 µM), for inactives: at the top dose activity change, negative = inhibition, actives largely listed as inhibitors; calls by dose curve; tested in HEK293 cells; further: potency means the concentration at half of the fitted maximal effect; on the % scale 0 is the no-effect control and ±100 the full control effect
Pf growth 48h – inhibits P. falciparum growth in the first generation, 48 h. P. falciparum luciferase growth in erythrocytes, 48 h. Potency, µM (top dose mostly 28.7 µM), without a hit: top-dose activity change, negative = inhibition, hits mostly inhibitors. 310,000 tested, 5.9% active. AID 504832; further: potency means the concentration at half of the fitted maximal effect; on the % scale 0 is the no-effect control and ±100 the full control effect
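Firefly luciferase activity from engineered P. falciparum reports growth; inhibitors lower the luminescent signal. Cultures contained 2% hematocrit erythrocytes at 0.1% final parasitemia.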
Cycloheximide cs – counter-screen hit for Shiga toxin inhibitors, cycloheximide | cell reporter, cycloheximide protein synthesis inhibition counterscreen | AID 2314 | 300,000 tested, 12% active | max response, %; in the data active means max response mostly above about 13%, no sharp cut-off; inactive means mostly below about 14%; further: read at 38.3 µM for the half of the compounds with a filed dose; 0% is about no effect
Shiga toxin inh – blocks Shiga toxin action in Vero cells | Vero cells, Shiga toxin protein synthesis inhibition reporter | inhibition, % at 38.7 µM | 290,000 tested, 9.2% active; in the data active means inhibition mostly above about 28%, no sharp cut-off; inactive means mostly below about 43%; further: 0% is about no effect
LASV entry inh – inhibitors of Lassa virus binding or cell entry. AID 540256. 300,000 tested, 1.2% active. Lassa virus pseudotype entry inhibition, cell reporter. Potency, µM (series often up to 37.9 µM), for the others: at the top dose activity change, negative = inhibition, usual class: inhibitors; calls by dose curve; tested in HEK293 cells; further: potency means the concentration at half of the fitted maximal effect; on the % scale 0 is the no-effect control and ±100 the full control effect; nearly all actives have a fitted effect of over 50% in size
Pf growth 96h – P. falciparum growth inhibition at 96 hour, primary screen for plastid delayed-death inhibitors; P. falciparum luciferase reporter growth, 96 h; Potency, µM (top dose mostly 28.7 µM), for inactives: top-dose activity change, negative = inhibition, usual class: inhibitors; 320,000 tested, 6.9% active; AID 504834; further: potency means the concentration at half of the fitted maximal effect; on the % scale 0 is the no-effect control and ±100 the full control effect
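Cell-based qHTS: luciferase-tagged P. falciparum in erythrocytes (2% hematocrit, 0.05% parasitemia final) incubated with compounds for 96 hours, 37 C, 5% CO2; luciferase detection reagent then added and luminescence measured.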
The depositor's hits bear a star; [ ] = another dose, or the depositor's remark. Unless noted, the call rests on the fitted dose curve; in most records, active means well fitted inhibition curve with a large enough effect; inconclusive means small, poorly fitted or top-dose-only effect, or another doubt; inactive means no such curve, though single readings can be large or run the other way.

What do the screens show for `CCOC(=O)CC1C(=O)NCCN1Cc1ccc(OC)c(OC)c1` (stereo not given)?
MARV entry inh: -1%[46.1 µM]; Pf growth 48h: 0%; Cycloheximide cs: -1; Shiga toxin inh: -4; Pf growth 96h: 10µM*

What do the screens show for `COc1ccc(N2CCN(C(=O)c3c4c(nc5ccccc35)C(=O)N(C3CCCCC3)C4)CC2)cc1`?
LASV entry inh: 5%[46.1 µM]

How did O=C(Cc1csc(-c2ccccc2)n1)NCc1ccco1 do in these assays?
Pf growth 48h: 23%; Cycloheximide cs: 11; Shiga toxin inh: 26; Pf growth 96h: 40%

How did CCC1(C)OC(=O)N2CCc3c(C)[nH]c4c(C)ccc(c34)C21C (stereo not given) do in these assays?
Pf growth 48h: inconclusive; Cycloheximide cs: -3; Shiga toxin inh: -4; Pf growth 96h: -19%

What do the screens show for `O=C(O)CCC(=O)c1ccc2c(c1)OCCO2`?
Cycloheximide cs: 8; Shiga toxin inh: 10; Pf growth 96h: inconclusive

Results for O=C(OCC(=O)N1CCC(Cc2ccccc2)CC1)c1ccccc1 ?
MARV entry inh: 22%[46.1 µM]; Pf growth 48h: 110%; Cycloheximide cs: 55*; Shiga toxin inh: 79*; LASV entry inh: 1%; Pf growth 96h: 57%

Results for CCOC(=O)CSc1ncc(OC)c(=O)[nH]1 ?
MARV entry inh: -29%; Pf growth 48h: -13%; Cycloheximide cs: 0; Shiga toxin inh: 12; LASV entry inh: 0%; Pf growth 96h: 15%

How did CCOc1ccc(CC(=O)Nc2c(C(=O)c3ccccc3)oc3ccc(Cl)cc23)cc1OCC do in these assays?
MARV entry inh: -5%[46.1 µM]; LASV entry inh: -7%[46.1 µM]

Results for COc1ccc2sc(NC(=O)NC(=O)c3c(Cl)cccc3Cl)nc2c1 ?
MARV entry inh: -29%; Pf growth 48h: 10µM*; Cycloheximide cs: 19*; Shiga toxin inh: 38; LASV entry inh: inconclusive; Pf growth 96h: 8.3µM*

How did Cc1ccc(N(C(=O)c2sc(C)nc2C)C(C(=O)NCc2ccco2)c2ccccc2)cc1 (stereo not given) do in these assays?
MARV entry inh: inconclusive; Pf growth 48h: inconclusive; Cycloheximide cs: 5; Shiga toxin inh: -25; LASV entry inh: 7.3µM*; Pf growth 96h: inconclusive

What do the screens show for `Cc1cc(C(=O)C(C)OC(=O)c2ccc(NC(=O)CC#N)cc2)c(C)n1-c1ccccc1` (stereo not given)?
MARV entry inh: inconclusive; Pf growth 48h: 13µM*; LASV entry inh: inconclusive; Pf growth 96h: 8.3µM*

How did CCOC(CNC(=O)c1cc(C)nn1-c1ccccc1)OCC do in these assays?
MARV entry inh: -19%; Pf growth 48h: 6%; Cycloheximide cs: -2; Shiga toxin inh: 9; LASV entry inh: -10%

How did CCOC(=O)c1c(NC(=O)C2CCCO2)sc2c1CCC2 (stereo not given) do in these assays?
MARV entry inh: 22%[46.1 µM]; Pf growth 48h: 10%; Cycloheximide cs: -3; Shiga toxin inh: 31; LASV entry inh: -22%; Pf growth 96h: 45%

Results for CNCCCC1c2ccccc2C=Cc2ccccc21 ?
MARV entry inh: 3.5µM*; Pf growth 48h: inconclusive; Cycloheximide cs: -4; Shiga toxin inh: -17; LASV entry inh: inconclusive; Pf growth 96h: 12µM*

What do the screens show for `Cc1occc1C(=O)Nc1ccc([N+](=O)[O-])cc1Br`?
Pf growth 48h: 29%; Cycloheximide cs: 10; Shiga toxin inh: 9; Pf growth 96h: 27%

Results for O=C(CSc1nnc(-c2ccc(F)cc2)c2ccccc12)Nc1ccccc1 ?
MARV entry inh: 0%; Pf growth 48h: -20%; Cycloheximide cs: 22*; Shiga toxin inh: 12; LASV entry inh: -11%; Pf growth 96h: -22%

Results for Cc1ccc2oc(=O)c3cc(C(=O)Nc4ccccc4C(N)=O)sc3c2c1 ?
MARV entry inh: 12%[46.1 µM]; LASV entry inh: 2%[46.1 µM]

Results for COC(=O)[C@@]1(Cc2ccc(OC)cc2)[C@H]2c3cc(C(=O)N(C)C)n(CCSCCO)c3C[C@H]2CN1C(=O)c1ccccc1 ?
MARV entry inh: -8%; Pf growth 48h: 2.3µM*; Cycloheximide cs: -6; Shiga toxin inh: -7; LASV entry inh: 1%; Pf growth 96h: 5.2µM*

What do the screens show for `CCOc1cccc(N(C(=O)C2COc3ccccc3O2)C(C(=O)NC2CCCCC2)c2ccc(O)cc2)c1` (stereo not given)?
MARV entry inh: -1%; Pf growth 48h: 13µM*; Cycloheximide cs: -1; Shiga toxin inh: -6; LASV entry inh: inconclusive; Pf growth 96h: 57%

How did O=C(c1ccccc1)C1CCN(C(=O)Nc2ccccc2)CC1 do in these assays?
MARV entry inh: 15%[46.1 µM]; Pf growth 48h: inconclusive; Cycloheximide cs: 16*; Shiga toxin inh: 6; LASV entry inh: 11%; Pf growth 96h: 8%

How did Cc1nc(-c2cccc(N)c2)cs1 do in these assays?
Pf growth 48h: 30%; Cycloheximide cs: 8; Shiga toxin inh: 29; Pf growth 96h: 26%

Results for c1ccc2c(c1)CCN(c1nc(CN3CCOCC3)nc3sc4c(c13)CCCC4)C2 ?
MARV entry inh: -31%; Pf growth 48h: 15µM*; Cycloheximide cs: -1; Shiga toxin inh: -7; LASV entry inh: -2%; Pf growth 96h: inconclusive

What do the screens show for `CC(Cc1ccccc1)N(C)C(=O)CN1C(=O)c2ccccc2C1=O` (stereo not given)?
MARV entry inh: 8%; LASV entry inh: 16%

What do the screens show for `Cc1ccccc1CN1CCN(S(C)(=O)=O)CC1`?
MARV entry inh: -1%; Pf growth 48h: 1%; Cycloheximide cs: -4; Shiga toxin inh: -5; LASV entry inh: -3%; Pf growth 96h: -1%

How did Clc1ccc2nc(-c3ccc(Cl)nc3)[nH]c2c1 do in these assays?
MARV entry inh: 7.9µM*; Pf growth 48h: inconclusive; Cycloheximide cs: 24*; Shiga toxin inh: 53*; LASV entry inh: inconclusive; Pf growth 96h: inconclusive

How did C[C@@H]1CN(CCCn2c3ccccc3c3ccccc32)C[C@H](C)N1 do in these assays?
Pf growth 48h: 8.5µM*; Cycloheximide cs: -3; Shiga toxin inh: -8; Pf growth 96h: 5.4µM*

Results for Cc1ccc(C(=O)N[C@@H](C)CN2C3=NC[C@@H](Cc4ccccc4)N3C[C@H]2Cc2ccc(O)cc2)cc1Br ?
Pf growth 48h: 5.2µM*; Cycloheximide cs: -2; Shiga toxin inh: -5; Pf growth 96h: 2.9µM*

Results for Cc1ccccc1-c1nc(-c2ccc(NC(=O)c3ccc4c(c3)OCO4)cc2)no1 ?
MARV entry inh: inconclusive; Cycloheximide cs: 38*; Shiga toxin inh: 81*; LASV entry inh: inconclusive; Pf growth 96h: 52%
